# Laboratory results published in PMC7819943, “Rice protein-binding microarrays: a tool to detect cis-acting elements near promoter regions in rice”.
# Whole data set: some 68,000 sequences, median “fluorescence intensity (a.u.)” near 9,100, cut for the highest 2% near 16,000. Many of the other results were omitted from the sample, so the highest values are more common in it than they were.
# Molecular target: OsWRKY34 (Oryza sativa, UniProt Q0JBA9 1-250)
# Experiment: protein-binding microarray (RPBM); PBS, 2% BSA, 51.3 ng/ul salmon testes DNA, 50 uM zinc acetate, 200 nM TF, 25 C, 1 h; high values mean tight binding
# Conditions: protein: recombinant; tags: N-terminal polyhistidine and DsRed monomer fusion (pET32a); label: CyDye5-dUTP incorporated in the synthesized complementary strand; 3' TTTTT single-stranded linker to array surface; dsDNA, one strand shown
# How it was run: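 The binding signal for each feature is its fluorescence intensity in arbitrary units. An Axon 4000B scanner was used to read a custom Agilent array that had been made double-stranded with Cy5-dUTP primer extension, blocked with 2% BSA, incubated at 25 °C for 1 h with 200 nM protein in PBS, 2% BSA, salmon testes DNA and 50 µM zinc acetate, and washed. The protein was an N-terminal polyhistidine–DsRed transcription factor fusion from E. coli BL21-CodonPlus, purified on Ni–NTA.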
# OsWRKY34, sequence (Q0JBA9 entry or part of it): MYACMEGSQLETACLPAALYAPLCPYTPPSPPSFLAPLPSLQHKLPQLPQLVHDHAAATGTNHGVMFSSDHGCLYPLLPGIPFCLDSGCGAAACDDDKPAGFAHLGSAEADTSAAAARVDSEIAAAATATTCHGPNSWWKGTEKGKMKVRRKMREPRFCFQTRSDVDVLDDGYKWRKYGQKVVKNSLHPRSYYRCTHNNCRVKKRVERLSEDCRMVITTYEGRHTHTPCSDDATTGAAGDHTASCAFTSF
row,Sequence,binding signal
1,GTCCGTCTTGTTTTCTCCTGCGTCACAATTGTCCCGTATTCGGAGTCACCTAGTGCAG,18500 fluorescence intensity (a.u.)
2,GGGGTGAACATTTCTTTCTTTCTGGTATTGTGGTTGAGGGCGGAGTCACCTAGTGCAG,19300 fluorescence intensity (a.u.)
3,CCTCCTTTTGACTCAGCAAGTCAATTGTGGTCAACCTGCCCGGAGTCACCTAGTGCAG,8970 fluorescence intensity (a.u.)
4,GGTTTAGGCTGTGTTTAGTTCTTTTTTTAATTTTTTTTAACGGAGTCACCTAGTGCAG,16500 fluorescence intensity (a.u.)
5,TCTCGATCTCCCCGCCTATTTATGCTCGTCTCGTCACCCGCGGAGTCACCTAGTGCAG,8140 fluorescence intensity (a.u.)
6,TAGCGTCGTTGACTTTTGAACACATTTTTATCATTTAAATCGGAGTCACCTAGTGCAG,22400 fluorescence intensity (a.u.)
7,TCCCGACACCGGCTGTCCACTTCGCTCTGCTCCACGCCGCCGGAGTCACCTAGTGCAG,8660 fluorescence intensity (a.u.)
8,TTTTTTTATTTTTTTTGAAATATTTTTTGTTGGGTTTTTTCGGAGTCACCTAGTGCAG,13100 fluorescence intensity (a.u.)
9,CGCAGTCCGAAGTTGATTTTTTTTTTTTTTACGGAGTACTCGGAGTCACCTAGTGCAG,8250 fluorescence intensity (a.u.)
10,TGTCTGGTCAACGCACAATTTCGGTCAGTAACTCCCTGGCCGGAGTCACCTAGTGCAG,9770 fluorescence intensity (a.u.)
11,TTTTATTCAATATATGTATATAGGTATCTTTGGTTGTTTTCGGAGTCACCTAGTGCAG,8320 fluorescence intensity (a.u.)
12,TATTTCTCTCGCCACAATCTCTGGCGGCGCCACAATCTTACGGAGTCACCTAGTGCAG,8850 fluorescence intensity (a.u.)
13,CCCCTATTTTGTTACCTCATTATTCTCGTATTCCCCTTTTCGGAGTCACCTAGTGCAG,9810 fluorescence intensity (a.u.)
14,AGTAGCAGCAGCAGCAGCAGGCAGGAGGGAGTGGGTTTGTCGGAGTCACCTAGTGCAG,9600 fluorescence intensity (a.u.)
15,GCTCCTCGTCGCCACCGATCCCCGCCGCCGGCTTGCCTCACGGAGTCACCTAGTGCAG,9340 fluorescence intensity (a.u.)
16,GTCAACTGCCTATCCTAGATATCTATCACTACCGAAAGCCCGGAGTCACCTAGTGCAG,8930 fluorescence intensity (a.u.)
17,GAGGCGGGTGATAGCGCGGTGGGGCGGTGGCGGCGGTGGACGGAGTCACCTAGTGCAG,13000 fluorescence intensity (a.u.)
18,GGGCTTGTTGGGGTTGCTGTGGTAGCCGGGAGGGAGGGGACGGAGTCACCTAGTGCAG,28500 fluorescence intensity (a.u.)
19,CCTCATTAGCTAGCTTTTTAGGGTGGGGAAGGCCCTTTACCGGAGTCACCTAGTGCAG,12700 fluorescence intensity (a.u.)
20,GCTAGACACAGGCAACCAAACACACCCTAACACTCACTGTCGGAGTCACCTAGTGCAG,9290 fluorescence intensity (a.u.)
21,GATGCCATTTTTAAACAATTCCATGCCTTGTTTCCATTTCCGGAGTCACCTAGTGCAG,13400 fluorescence intensity (a.u.)

row,Sequence,binding signal
1,GGCGGCGCGGGTTTAGCGGGATGGGGAGGCGGCGAGTGGCCGGAGTCACCTAGTGCAG,8140 fluorescence intensity (a.u.)
2,TTGCTTCCTTTGTCCTTACTGACATTATTACCTCAGAGACCGGAGTCACCTAGTGCAG,8870 fluorescence intensity (a.u.)
3,AAACTGTTCTCCTCCACTTGCCTATCTTATCCTCTCTTATCGGAGTCACCTAGTGCAG,8930 fluorescence intensity (a.u.)
4,TCGCTGTGAGTGGAGGAGGAGGAGGAAGGGGAGGAGGATGCGGAGTCACCTAGTGCAG,8630 fluorescence intensity (a.u.)
5,TTCTTTCTTTTTTGGCGGGGACTACTCTTTACTTGAACCTCGGAGTCACCTAGTGCAG,12400 fluorescence intensity (a.u.)
6,CACACAGCATCGTTTGGATTAATCACCGAACCGATCGACCCGGAGTCACCTAGTGCAG,8400 fluorescence intensity (a.u.)
7,TCAAAATGTTTAACGCCGTTGACTTTTTAGCACATTTTTGCGGAGTCACCTAGTGCAG,33000 fluorescence intensity (a.u.)
8,CGTTGGAACGTGCGGGTGTGGGGAAACTGAGGGTGAGGATCGGAGTCACCTAGTGCAG,8600 fluorescence intensity (a.u.)
9,GTGTGGGGCTTTTAACTTTTTGTCACTTTTAAATTTTAAACGGAGTCACCTAGTGCAG,21300 fluorescence intensity (a.u.)
10,ATCATCGTTCACCCGCATTTCATCTACTTCAATCTACATTCGGAGTCACCTAGTGCAG,9810 fluorescence intensity (a.u.)
11,ACCCACTGATCACGAAATCCACACACTGGCCACATCCAAACGGAGTCACCTAGTGCAG,8340 fluorescence intensity (a.u.)
12,GACAACCTGGAGCCCGACGACGACGAGGGGATGGGGAGGGCGGAGTCACCTAGTGCAG,8810 fluorescence intensity (a.u.)
13,ACTTTTGGTGGACCTTGGTTGTTTGGTCTGTTTCTCTCAGCGGAGTCACCTAGTGCAG,8680 fluorescence intensity (a.u.)
14,TAGTATATACATGGGTGTTTGGGAGAGAGGGGCTAAACTTCGGAGTCACCTAGTGCAG,9540 fluorescence intensity (a.u.)
15,ATACCCGATCTCATTATTATGAACCAGTTATGTAATAACACGGAGTCACCTAGTGCAG,8020 fluorescence intensity (a.u.)
16,ACCTTTCTCACTACACGCCATTCCGCTCGCGTCCAATTGTCGGAGTCACCTAGTGCAG,10100 fluorescence intensity (a.u.)
17,TTCATGGAACATTCACGTGGATCATTCTCTCTCTCTCTCTCGGAGTCACCTAGTGCAG,8100 fluorescence intensity (a.u.)
18,GGTACTCTCTTCGTTTTTAGTATACGACGCCGTTGACTTTCGGAGTCACCTAGTGCAG,16000 fluorescence intensity (a.u.)
19,CTCCATATTTTAATGTATGCCGCCGTTGACTTTTTGTTTACGGAGTCACCTAGTGCAG,20200 fluorescence intensity (a.u.)
20,ATCTTAAGCTGTCCTTTTTCATGCCGAGTCAGAGTTTCATCGGAGTCACCTAGTGCAG,9130 fluorescence intensity (a.u.)
21,GCATATAATTAGTTTACCATGGCTTTAATCAATCATATGCCGGAGTCACCTAGTGCAG,29300 fluorescence intensity (a.u.)
